Results as given in PubChem BioAssay (NCI).
Several values for one entry are separate records, joined by “and”; a condition that tells them apart may be missing. Equal entries are not always repeated. About 79,000 compounds went through this panel and 15% of them were active in at least one assay; those are over-represented in the sample as a whole. The source holds several records for some structures; these can differ, active in one and inactive in another. Activity calls are given as the source filed them. No stated cut-off is given here; in the data, active means growth inhibition above about 70%; inactive means the rest.

Assays:
[1] = NCI Yeast Anticancer Drug Screen. Data for the rad52 strain (AID 147);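 further: 0% = growth of vehicle-treated control cultures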; settings: S. cerevisiae rad52 mutant growth inhibition, stronger effect = higher value
Procedure, shortened: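 Measured: yeast growth inhibition. System: strain with a defined DNA damage repair alteration. Reference: vehicle-treated control cultures.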

[2] = NCI Yeast Anticancer Drug Screen. Data for the wt1 strain (AID 149);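 further: 0% = growth of vehicle-treated wt1 cultures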; settings: S. cerevisiae wt1 strain (SPY 50644) growth inhibition, stronger effect = higher value
Procedure, shortened: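 Vehicle-normalised growth inhibition; strain wt1; compound exposure.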

[3] = NCI Yeast Anticancer Drug Screen. Data for the rad50EPP+ strain (AID 151);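 further: 0% = growth of vehicle-treated control cultures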; settings: S. cerevisiae rad50 mutant strain, stronger effect = higher value
Procedure, shortened: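 One strain with a rad50 alteration (rad50EPP+) was compound-treated, its growth then compared to that of vehicle controls.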

[4] = NCI Yeast Anticancer Drug Screen. Data for the mgt1 strain (AID 153); settings: S. cerevisiae mgt1 mutant growth inhibition, stronger effect = higher value
Procedure, shortened: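 After exposure of the mgt1 yeast mutant to compound, growth was measured and reported as inhibition compared with vehicle controls.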

[5] = NCI Yeast Anticancer Drug Screen. Data for the rad50 strain (AID 155);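 further: 0% = growth of vehicle-only cultures of the same strain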; settings: S. cerevisiae rad50 strain growth inhibition, stronger effect = higher value
Procedure, shortened: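 A DNA repair-deficient yeast mutant serves as the test organism; compound-induced growth inhibition is calculated against vehicle-treated cells.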

[6] = NCI Yeast Anticancer Drug Screen. Data for the mec2-1 strain (AID 157); settings: S. cerevisiae mec2-1 strain, stronger effect = higher value
Procedure, shortened: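 Test agents were screened against the mec2-1 yeast strain, with defined DNA repair or cell cycle alteration. Growth was scored as inhibition against vehicle-only controls.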

[7] = NCI Yeast Anticancer Drug Screen. Data for the rad14 strain (AID 159);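 further: 0% = growth of vehicle-treated control cultures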; settings: S. cerevisiae rad14 strain growth inhibition, stronger effect = higher value
Procedure, shortened: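 Vehicle-treated cultures served as the baseline for growth inhibition of a DNA repair-mutant yeast strain exposed to each compound.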

[8] = NCI Yeast Anticancer Drug Screen. Data for the sgs1 mgt1 strain (AID 161);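 further: 0% = growth of cultures given vehicle only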; settings: S. cerevisiae sgs1 mgt1 strain, stronger effect = higher value
Procedure, shortened: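 Mutant yeast exposed to compound; growth scored against vehicle-only wells.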

[9] = NCI Yeast Anticancer Drug Screen. Data for the CLN2oe strain (AID 163);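 further: 0% = growth of vehicle-only control cultures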; settings: S. cerevisiae CLN2oe strain, stronger effect = higher value
Procedure, shortened: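 Here, growth inhibition in a cell-cycle-altered yeast strain after compound exposure was quantified against vehicle control growth.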

[10] = NCI Yeast Anticancer Drug Screen. Data for the cln2 rad14 strain (AID 165);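 further: 0% = growth equal to vehicle treated cultures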; settings: S. cerevisiae cln2 rad14 strain, stronger effect = higher value
Procedure, shortened: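 Growth of compound-exposed yeast (cln2 rad14 genotype) measured and expressed as inhibition relative to vehicle.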

[11] = NCI Yeast Anticancer Drug Screen. Data for the bub3 strain (AID 167); settings: S. cerevisiae bub3 mutant strain, stronger effect = higher value
Procedure, shortened: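 Inhibition values come from growth of compound-treated mutant yeast normalised to vehicle-treated controls.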

[12] = NCI Yeast Anticancer Drug Screen. Data for the wt2 strain (AID 169);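 further: 0% = growth of vehicle-treated yeast cultures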; settings: S. cerevisiae wt2 strain growth inhibition, stronger effect = higher value
Procedure, shortened: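 Genetically defined yeast strains from a DNA-repair/cell-cycle panel were used. Compound-exposed yeast growth was measured, and the inhibition was calculated relative to vehicle treatment.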

[13] = NCI Yeast Anticancer Drug Screen. Data for the sgs1 strain (AID 173);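 further: 0% = growth of vehicle-only control cultures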; settings: S. cerevisiae sgs1 mutant, stronger effect = higher value
Procedure, shortened: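 Relative growth inhibition, referenced to vehicle, was determined in a yeast strain with a defined alteration affecting DNA damage repair or cell cycle control after compound exposure.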

[14] = NCI Yeast Anticancer Drug Screen. Data for the mlh1 rad18 strain (AID 175); settings: S. cerevisiae mlh1 rad18 strain growth inhibition, stronger effect = higher value
Procedure, shortened: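 In this whole-cell yeast screen, a strain with altered DNA damage repair is challenged with compound, and its growth is measured against matched vehicle-treated controls.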

[15] = NCI Yeast Anticancer Drug Screen. Data for the rad18 strain (AID 177); settings: S. cerevisiae rad18 mutant growth inhibition, stronger effect = higher value
Procedure, shortened: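 Screen uses a yeast strain with a defined lesion in DNA damage repair; compound effect is read as loss of growth compared to untreated vehicle cultures.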

[16] = NCI Yeast Anticancer Drug Screen. Data for the mlh1 strain (AID 171);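 further: 0% = growth of vehicle-treated control cultures of the same strain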; settings: S. cerevisiae mlh1 strain growth inhibition, stronger effect = higher value
Procedure, shortened: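 Here the genetically defined yeast mutant is grown with each compound, and the extent to which its growth falls below that of vehicle-exposed cells is reported.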

[17] = at 5.0 µM (retest, dose inferred, filed as 0.5)
[18] = at 50.0 µM (retest, dose inferred, filed as 5.0)

Measured: growth inhibition

COc1ccc(C(NCCNC(c2ccc(OC)c(OC)c2)c2cc3c(cc2O)OCO3)c2cc3c(cc2O)OCO3)cc1OC (stereo unspecified)
active: [1]; at 33.0 µM 89% | [1]; at 100.0 µM 99% | [2]; at 100.0 µM 99% | [3]; at 33.0 µM 87% | [3]; at 100.0 µM 97% | [4]; at 100.0 µM 99% | [5]; at 33.0 µM 74% | [5]; at 100.0 µM 99% | [6]; at 33.0 µM 78% | [6]; [18] 95% | [6]; at 100.0 µM 99% | [7]; at 33.0 µM 92% | [7]; at 100.0 µM 99% | [8]; at 50.0 µM 72.2% | [9]; at 100.0 µM 98% | [11]; at 100.0 µM 98% | [12]; at 100.0 µM 99% | [13]; at 100.0 µM 99% | [15]; at 33.0 µM 75% | [15]; at 100.0 µM 98%
inactive: [1]; at 1.2 µM -1% | [1]; at 3.7 µM -6% | [1]; at 11.0 µM 7% | [2]; at 1.2 µM 4% | [2]; at 3.7 µM -2% | [2]; at 11.0 µM 2% | [2]; at 33.0 µM 29% | [3]; at 1.2 µM -6% | [3]; at 3.7 µM -11% | [3]; at 11.0 µM 10% | [4]; at 1.2 µM 2% | [4]; at 3.7 µM 4% | [4]; at 11.0 µM 3% | [4]; at 33.0 µM 3% | [5]; at 1.2 µM 4% | [5]; at 3.7 µM -10% | [5]; [17] -12% | [5]; at 11.0 µM 19% | [5]; [18] 7% | [5]; at 50.0 µM 38.2% | [6]; at 1.2 µM -1% | [6]; at 3.7 µM 1% | [6]; [17] -11% | [6]; at 11.0 µM 9% | [6]; at 50.0 µM 27.9% | [7]; at 1.2 µM 1% | [7]; at 3.7 µM 5% | [7]; at 11.0 µM 27% | [8]; [17] 4% | [8]; [18] 48% | [9]; at 1.2 µM -6% | [9]; at 3.7 µM 1% | [9]; at 11.0 µM 7% | [9]; at 33.0 µM 18% | [10]; [17] -29% | [10]; [18] 23% | [10]; at 50.0 µM 41.2% | [11]; at 1.2 µM -1% | [11]; at 3.7 µM -6% | [11]; [17] -21% | [11]; at 11.0 µM 0% | [11]; at 33.0 µM 15% | [11]; [18] 28% | [11]; at 50.0 µM 54.8% | [12]; at 1.2 µM -1% | [12]; at 3.7 µM -2% | [12]; at 11.0 µM 7% | [12]; at 33.0 µM 50% | [13]; at 1.2 µM 2% | [13]; at 3.7 µM 0% | [13]; at 11.0 µM 4% | [13]; at 33.0 µM 63% | [14]; [17] -29% | [14]; [18] 34% | [14]; at 50.0 µM 46.6% | [15]; at 1.2 µM -4% | [15]; at 3.7 µM -4% | [15]; at 11.0 µM 8%

Cc1nc2c(Br)cc(Br)cc2c(=O)n1-c1ccccc1NC1OCC(O)C(O)C1O (stereo unspecified)
74% (active) and 68% (inactive): [5]; [18]
inactive: [1]; at 1.2 µM 1% | [1]; at 3.7 µM 4% | [1]; at 11.0 µM 25% | [1]; at 33.0 µM 44% | [2]; at 1.2 µM -50% | [2]; at 3.7 µM 3% | [2]; at 11.0 µM 9% | [2]; at 33.0 µM 28% | [3]; at 1.2 µM 37% | [3]; at 3.7 µM 36% | [3]; at 11.0 µM 17% | [3]; at 33.0 µM 20% | [3]; at 100.0 µM 8% | [4]; at 1.2 µM 25% | [4]; at 3.7 µM 21% | [4]; at 11.0 µM 20% | [4]; at 33.0 µM 39% | [5]; at 1.2 µM 0% | [5]; at 3.7 µM 6% | [5]; [17] 10% and 17% | [5]; at 11.0 µM 18% | [5]; at 33.0 µM 63% | [6]; at 1.2 µM 7% | [6]; at 3.7 µM 9% | [6]; [17] 10% and 22% | [6]; at 11.0 µM 14% | [6]; at 33.0 µM 38% | [7]; at 1.2 µM 2% | [7]; at 3.7 µM 4% | [7]; at 11.0 µM 16% | [7]; at 33.0 µM 39% | [8]; [17] 12% and 11% | [8]; [18] 13% and 24% | [9]; at 1.2 µM 40% | [9]; at 3.7 µM 35% | [9]; at 11.0 µM 44% | [10]; [17] 40% and -2% | [11]; at 1.2 µM 11% | [11]; at 3.7 µM 5% | [11]; [17] 20% and 14% | [11]; at 11.0 µM 8% | [11]; at 33.0 µM 47% | [12]; at 1.2 µM 2% | [12]; at 3.7 µM 4% | [12]; at 11.0 µM 10% | [12]; at 33.0 µM 43% | [16]; at 1.2 µM 0% | [16]; at 3.7 µM 4% | [16]; at 11.0 µM 12% | [16]; at 33.0 µM 36% | [14]; [17] -23% and 18%
active: [1]; at 100.0 µM 97% | [2]; at 100.0 µM 93% | [4]; at 100.0 µM 97% | [5]; at 50.0 µM 94.5% and 89.8% | [5]; at 100.0 µM 96% | [6]; at 100.0 µM 96% | [7]; at 100.0 µM 94% | [9]; at 33.0 µM 72% | [9]; at 100.0 µM 97% | [10]; [18] 95% and 85% | [11]; at 50.0 µM 97.2% and 78.4% | [11]; at 100.0 µM 96% | [12]; at 100.0 µM 96% | [16]; at 100.0 µM 92% | [14]; [18] 93% and 74% | [14]; at 50.0 µM 95.2% and 82.2%
91.5% (active) and 60.1% (inactive): [10]; at 50.0 µM
70.8% (active) and 22.4% (inactive): [6]; at 50.0 µM
75% (active) and 23% (inactive): [6]; [18]
92% (active) and 51% (inactive): [11]; [18]
88.5% (active) and 61.5% (inactive): [8]; at 50.0 µM
